# High-throughput results as filed in PubChem BioAssay.
# A1 inhib: inducers of caspase activity in MEF A1-2A-BIM cells, primary screen, A1 inhibitor project, cell-based, CaspaseGlo luminescence; 0.51% of 21,000 active; caspase-Glo luminescence, 3 h; percent of clofoctol signal, DMSO as zero; AID 2241, 2010; caspase activation, % (no concentration beside the values);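 active means most replicate scores above 10, or exactly half above 10 with mean activity above 10; inconclusive means mean activity below 10 while half the replicates exceed 10; inactive means most replicate scores below 10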;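 further: effector caspase 3 and 7 activity cleaving a DEVD luciferin substrate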
# BJeLR viab HTS: BJeLR cell viability loss, primary screen, luminescence, CellTiterGlo ATP. BJeLR fibroblasts viability, 48 h; HRASV12, hTERT and SV40 LT/ST transformed. 0.64% of 30,000 active. viability loss activity score, % (test concentration not listed). AID 2275, 2010; in the data active means viability loss activity score above about 50%; inconclusive means no clear call, values can overlap the other calls; inactive means below about 35%;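 further: higher score means fewer live cells and less ATP luminescence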
# Starred values were filed as active, the others as inactive; ? = inconclusive; / = not tested or not shown; ! = repeats disagree. Hits are enriched below; roughly 0.9% of the tested compounds scored in any of these assays.
SMILES,A1 inhib,BJeLR viab HTS
CSc1ccc(Cn2cccc2C2=NC(c3ccccc3)CO2)cc1 (stereo not given),/,-0.1
CCCOc1cccc(C(=O)Nc2ccc(C(=O)OC)cc2)c1,-1.1,2.7
CCC(C)NC(=O)c1cnn2c(C(F)(F)F)cc(-c3ccccc3)nc12 (stereo not given),-0.5,-0.8
CC(C)N1CN=C(Nc2nc3ccccc3o2)NC1,-0.7,0.3
CN(C)c1ncnc2c1ncn2C1OC(CO)C(N)C1O (stereo not given),0.8,19.6
Cn1c2ccccc2c2cnn(CC(=O)O)c(=O)c21,0.4,-1.7
OC(CN1CCNCC1)Cn1c2ccc(Br)cc2c2cc(Br)ccc21 (stereo not given),16.0*!,8.4
COc1cccc2c1C(c1ccc3c(c1O)C(=O)CC(C)C3O)OC2=O (stereo not given),0.9,1.2
CC(C)COC(=O)C(C)Oc1ccc2c3c(c(=O)oc2c1)CCC3 (stereo not given),-0.2,-1.0
C=C(C(=O)O[C@H]1C[C@]2(C)C(C(C=O)CC[C@H]2O)[C@H]2OC(=O)C(=C)[C@H]12)C(O)CO (stereo not given in full),0.2,-2.3
OC(CN1CCN(c2cccc(Cl)c2)CC1)Cn1c2ccccc2c2ccccc21 (stereo not given),-0.4,-9.7
COc1cccc2c1C(=O)c1c(O)c3c(c(O)c1C2=O)C[C@@](O)(C(=O)CO)C[C@@H]3O[C@H]1C[C@H](N)[C@H](O)[C@H](C)O1,16.4*,108.7*
CC1(C)CC(=O)c2c(SCCOC(=O)c3ccccc3Cl)sc(C#N)c2C1,-1.0,-0.8
Cc1ccc(-c2nsc(SCC(=O)c3ccc(Cl)cc3)n2)cc1,-0.5,-0.9
CC(=O)O[C@@]1(C)[C@@H]2CC(=C(C)C)C(=O)C[C@@]2(C)CC[C@H]1OC(=O)C1(C)OC1C (stereo not given in full),0.1,53.9*
Cn1c2ccccc2c2c3c(c4c5ccccc5n(CCC#N)c4c21)CNC3=O,28.0*,21.0
CCN1C(=O)c2ccccc2S(=O)(=O)c2ccc(C(=O)NC3CCCC3)cc21,/,-3.9
CC(C)(C)n1nc(-c2ccc(Cl)cc2)c2c(N)ncnc21,12.9*,6.8
O=C(NCC1CCCO1)c1ccc2c(c1)sc1nc(-c3ccccc3)cn12 (stereo not given),-1.1,1.0
O=C1c2ccccc2C(=O)N1C(CO)C(O)c1ccccc1 (stereo not given),-1.6,3.7
CCC(CC)NC(=O)Cc1ccc(Cl)cc1,1.3,3.6
CN(Cc1ccccc1)S(=O)(=O)c1ccc(C(=O)Nc2ccc(-c3nc4ccccc4[nH]3)cc2)cc1,21.8*,?
CCN1CCN(CCCNC(=S)Nc2ccc3nc(N4CCN(C)CC4)cc(C)c3c2)CC1,/,-2.4
COc1ccc(CC(N)C(=O)N[C@H]2[C@@H](O)[C@H](n3cnc4c(N(C)C)ncnc43)O[C@@H]2CO)cc1 (stereo not given in full),58.0*,19.0
CCN1c2ccccc2-c2nc3ccccc3n2C1c1ccccc1 (stereo not given),/,3.1
SMILES,A1 inhib,BJeLR viab HTS
CCCOc1ccc2nc(NC(=O)OC)[nH]c2c1,2.4,58.1*
COC(=O)Cn1c(Cl)nc2c1c(=O)n(C)c(=O)n2C,0.0,0.7
O=C1C[C@H](c2ccccc2)Oc2c(Cc3ccccc3O)c(O)cc(O)c21,-0.7,9.6
COc1cccc2c1C(=O)c1c(O)c3c(c(O)c1C2=O)C[C@@](O)(C(=O)CO)C[C@@H]3OC1CC(N)C(O)C(C)O1 (stereo not given in full),14.7*,105.7*
C=C1C(=O)O[C@@H]2C3C(=C(C)[C@@H](O)[C@@H](OC(=O)/C(=C/C)COC(C)=O)[C@@H]12)C(=O)[C@H]1O[C@@]31C (stereo not given in full),0.9,89.7*
Nc1nc(Cl)nc2c1ncn2C1C[C@@H](O)C(CO)O1 (stereo not given in full),1.2,-16.5
COC(=O)Cn1c(=O)c2c(nc3n2CCN3c2ccccc2)n(C)c1=O,36.5*,-3.2
CC(C)=CCc1c(O)cc(O)c2c1O[C@H](c1ccccc1)CC2=O,22.6*,1.8
N#CC1=C(N)n2c(nc3ccccc32)NC1c1ccc(Cl)cc1 (stereo not given),/,6.8
O=C(Nc1ccccc1Br)c1ccc2c(c1)N(Cc1ccc(F)cc1)C(=O)CS2=O (stereo not given),/,-4.9
CCOC(=O)C(C)(C)Sc1nc(-c2ccc(F)cc2)nc2c1c(=O)n(C)c(=O)n2C,/,3.5
Cc1cc(C)cc(NC(=O)c2ccc3c(c2)NC(=O)c2ccccc2S3)c1,3.5,24.9
COC(=O)c1cc(NC(=S)NN(C)C)ccc1Cl,/,-4.7
Cc1cc(S(=O)(=O)Nc2cc(Br)c3oc4c(c3c2)C(=O)CCC4)ccc1Cl,/,-7.7
Cc1ccnc(Nc2nc3ccccc3o2)n1,/,49.8*
CS(=O)c1sc(C(=O)OCc2ccccc2)c2c1C(=O)CC(C)(C)C2 (stereo not given),4.1,116.4*
CCOC(=O)C1=CN(c2ccc(C)cc2)C=C(C(=O)OCC)C1c1cccs1,0.0,-4.5
Cc1nnn(C23CC4CC(CC(C(=O)NCc5ccccc5)(C4)C2)C3)n1,/,2.0
CCCCN(CC)S(=O)(=O)c1ccc(C(=O)Nc2ccccc2-c2nc3ccccc3[nH]2)cc1,/,-2.8
CCN1CCCC1CNC(=O)c1ccc2c(c1)sc1nc(-c3ccc(C)cc3)cn12 (stereo not given),8.3,94.6*
CCOc1ccc(NC(=O)Cc2ccccc2OC)cc1,-4.8,3.1
C=CCc1ccc(O[C@@H]2O[C@H](CO[C@@H]3O[C@@H](C)[C@H](O)[C@@H](O)[C@H]3O)[C@@H](O)[C@H](O)[C@H]2O)c(O)c1,0.9,0.9
COc1ccc(NC(=O)c2ccc(COc3ccc(C(C)C)cc3)o2)cc1,/,-2.3
COc1ccc(-c2cc(C(F)(F)F)nc(SCC(=O)N(C)C3CCCCC3)n2)cc1,0.6,2.3
CCOc1ccc(-c2c(C#N)c(N)nc(SCC(=O)c3ccc(Cl)cc3)c2C#N)cc1,16.4*,4.2
SMILES,A1 inhib,BJeLR viab HTS
C=CCc1ccc(O[C@@H]2O[C@H](CO)[C@@H](O)[C@H](O)[C@H]2O)c(O[C@@H]2O[C@H](CO)[C@@H](O)[C@H](O)[C@H]2O)c1,-0.4,70.0*
Nc1nc(Cl)nc2c1ncn2C1OC(CO)[C@H](O)[C@H]1F (stereo not given in full),1.2,53.6*
Cc1cc(/C=N/n2cnnc2)c(C)n1-c1cccc(C(F)(F)F)c1,/,5.7
COc1ccc(-c2cc(C(F)(F)F)nc(N3CCc4ccccc4C3)n2)cc1OC,/,-2.1
CCC(SC1=Nc2ccccc2C2=NC(c3ccccc3)C(=O)N12)C(=O)Nc1cccc(OC)c1 (stereo not given),/,-0.5
COc1ccccc1CC(=O)Nc1ccc(-c2nc3ccccc3[nH]2)cc1,28.6*,23.1
COc1cccc2c1C(=O)c1ccc3c(c1C2=O)C(=O)CC(C)(O)C3 (stereo not given),-1.1,0.0
O=C(CSc1c2c(nc3cc(Cl)ccc13)CCCC2)N1CCCCCC1,/,0.3
Cc1cc(/C=C2/C(=N)N3C=CSC3=NC2=O)c(C)n1-c1ccccc1,-7.3,8.9
O=C1C(SCCO)=C(SCCO)C(=O)c2ccccc21,-4.2,116.7*
